Reference: PubChem BioAssay (NCI)
Several values for one entry are separate records, joined by “and”; a condition that tells them apart may be missing. Equal entries are not always repeated. About 83,000 compounds went through this panel and 20% of them were active in at least one assay; those are over-represented in the sample as a whole.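 Negative percent growth values reflect cell death: -40 means 40% of the cells present at the start died, and -100 means all died.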 Activity calls are given as the source filed them. How the source made its calls: active means growth percent below 10; inactive means the rest. Where a SMILES comes first, the peptide text is derived from it.

What follows are molecules tested on MOLT-4 leukemia (assay: NCI-60 one-dose screen, 48 h (100 = growth as untreated, 0 = no growth, -100 = all killed)). Conditions: 10 µM unless noted.

| SMILES | growth |
| --- | --- |
| NC(Cc1c[nH]c2ccccc12)C(=O)O (stereo unspecified) | 3.12% (active) and 100% (inactive) |
| Cc1ccc(=O)[nH]n1 | 105% (inactive) and 101% (inactive) |
| NC(Cc1ccccc1)C(=O)NC(Cc1ccccc1)C(=O)O (stereo not drawn) (H-Phe-Phe-OH; configuration not given here) | 100% (inactive) and 101% (inactive) |
| CN(C)c1ccc(/C=C\C(=O)c2ccccc2)cc1 | 74.5% (inactive) and 85.3% (inactive) and 72.2% (inactive) |
| C/C(=C\c1ccccc1)c1ccccn1 | 73.3% (inactive) |
| N#CC(C#N)N=Nc1ccc(Cl)cc1 | 37.6% (inactive) |
| OCC1OC(O)C(O)C(O)C1O (stereo unspecified) | 96.6% (inactive) |
| CC1CCC2(OC1)OC1CC3C4CC=C5CC(O)CCC5(C)C4CCC3(C)C1C2C (stereo unspecified) | 102% (inactive) |
| CC1CCC2(C(=O)O)CCC3(C)C(=CCC4C5(C)CCC(O)C(C)(C)C5CCC43C)C2C1C (stereo unspecified) | -11.8% (active) and 84.5% (inactive) |
| CC1CCC(C(C)C)C(NNC(N)=O)C1 (stereo unspecified) | 113% (inactive) |
| CC(=O)Nc1ccc(S(N)(=O)=O)cc1 | 103% (inactive) and 98.8% (inactive) |
